# Where “and” joins values, the source holds several entries; their conditions need not be identical. Equal values may be shown once. Inconclusive results are not listed. Entries that show only a call come without a potency. Some compounds were tested as several samples or in several runs, with calls that do not always agree. Calls of active or inactive are those of the source. Calls come from the whole dose curve; as a rule, active = well fitted curve in the direction sought with a large enough effect in the repeat runs; inconclusive = weak or mixed curves; inactive = no such curve, though single readings can be large; an effect the other way counts as inactive or inconclusive.
# Experiments:
# [1] = qHTS RealTime-Glo MT Cell Viability Assay in HEK293 cells - 0 hour (AID 1224880); note: top concentration of the series differs between compounds; nearly all actives have a fitted effect of over 45% in size
# Outline: (§1)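 Cells were seeded together with NanoLuc luciferase and a prosubstrate that viable cells reduce to a luciferase substrate. After a 5 h incubation at 37 C/5% CO2, compounds were added and luminescence was measured repeatedly during 40 h of treatment.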
# [2] = A CellTox Green Cytotoxicity Assay to monitor cytotoxicity in HEK293 cells - 32 hour (AID 1224881); note: nearly all actives have a fitted effect of over 40% in size; note: potency is the fitted concentration of half-maximal effect
# Outline: (§2)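 Nonlytic real-time cytotoxicity: HEK293 + CellTox Green reagent plated, 5 h preincubation, pintool compound addition (23 nL in DMSO), 37 C for 40 h, fluorescence measured at successive time points.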
# [3] = A CellTox Green Cytotoxicity Assay to monitor cytotoxicity in HepG2 cells - 0 hour (AID 1224882); note: nearly all actives have a fitted effect of over 35% in size; note: potency is the fitted concentration of half-maximal effect
# Outline: (§3)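 Read-out is fluorescence of a cyanine dye excluded from live cells that stains DNA of dead HepG2 cells, with signal proportional to cytotoxicity. Plates were read at 0, 8, 16, 24, 32 and 40 h after compound addition.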
# [4] = A CellTox Green Cytotoxicity Assay to monitor cytotoxicity in HepG2 cells - 32 hour (AID 1224883); note: nearly all actives have a fitted effect of over 50% in size; note: potency is the fitted concentration of half-maximal effect
# Outline: as §3
# [5] = A CellTox Green Cytotoxicity Assay to monitor cytotoxicity in HEK293 cells - 8 hour (AID 1224884); note: nearly all actives have a fitted effect of over 35% in size; note: potency is the fitted concentration of half-maximal effect
# Outline: as §2
# [6] = qHTS RealTime-Glo MT Cell Viability Assay in HepG2 cells - 16 hour (AID 1224885); note: nearly all actives have a fitted effect of over 50% in size; note: potency is the fitted concentration of half-maximal effect
# Outline: (§4)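 HepG2 suspension premixed with RealTime-Glo reagents is plated at 600 cells per well and left 5 h at 37 C/5% CO2. Compounds in DMSO then go in, and bioluminescence reflecting viable cell number is recorded over 40 h.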
# [7] = qHTS RealTime-Glo MT Cell Viability Assay in HEK293 cells - 24 hour (AID 1224886); note: nearly all actives have a fitted effect of over 50% in size; note: potency is the fitted concentration of half-maximal effect; for activity change, negative = cytotoxicity: top concentration of the series differs between compounds
# Outline: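 Reads taken at 0, 8, 16, 24, 32 and 40 h from the same wells. HEK293 cells (600/well) carried RealTime-Glo reagents from seeding, with compound added after a 5 h settle at 37 C.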
# [8] = qHTS RealTime-Glo MT Cell Viability Assay in HEK293 cells - 8 hour (AID 1224887); note: nearly all actives have a fitted effect of over 50% in size; note: potency is the fitted concentration of half-maximal effect; for activity change, negative = cytotoxicity: top concentration of the series differs between compounds
# Outline: as §1
# [9] = A CellTox Green Cytotoxicity Assay to monitor cytotoxicity in HEK293 cells - 16 hour (AID 1224888); note: nearly all actives have a fitted effect of over 35% in size; note: potency is the fitted concentration of half-maximal effect
# Outline: as §2
# [10] = qHTS RealTime-Glo MT Cell Viability Assay in HepG2 cells - 0 hour (AID 1224889); note: nearly all actives have a fitted effect of over 50% in size; note: potency is the fitted concentration of half-maximal effect
# Outline: as §4
SMILES,Potency [1],Potency [2],Potency [3],Potency [4],Potency [5],Potency [6],Potency [7],Potency [8],Potency [9],Potency [10],"activity change, negative = cytotoxicity [1]","activity change, negative = cytotoxic [6]","activity change, negative = cytotoxicity [10]"
CN(C)C(=S)SC(=S)N(C)C,inactive,2.52 µM (active) and 8.71 µM (active) and 3.01 µM (active),inactive,2.52 µM (active) and 1.95 µM (active) and 2.68 µM (active),inactive,2.75 µM (active),2.24 µM (active) and 2.19 µM (active) and 6.74 µM (active),inactive,inactive,inactive,,,
CN(C)C(=O)Nc1ccc(Cl)c(Cl)c1,inactive,inactive,inactive,inactive,inactive,inactive,inactive,inactive,inactive,inactive,,,
NS(=O)(=O)c1cc2c(cc1Cl)NCNS2(=O)=O,inactive,inactive,inactive,inactive,inactive,inactive,inactive,inactive,inactive,inactive,,,
COc1ccc(C(Cl)=C(c2ccc(OC)cc2)c2ccc(OC)cc2)cc1,inactive,inactive,inactive,inactive,inactive and 43.6 µM (active),inactive,inactive,inactive,inactive,inactive,,,
NS(=O)(=O)O,inactive,inactive,inactive,inactive,inactive,inactive,inactive,inactive,inactive,inactive,,,
O=C1NS(=O)(=O)c2ccccc21,inactive,inactive,inactive,inactive,inactive,inactive,inactive,inactive,inactive,inactive,,,
C/C=C/C=C/C(=O)O,inactive,inactive,inactive,inactive,inactive,inactive,inactive,inactive,inactive,inactive,,,
Nc1ccc(S(N)(=O)=O)cc1,inactive,inactive,inactive,inactive,inactive,inactive,inactive,inactive,inactive,inactive,,,
CCc1nc(N)nc(N)c1-c1ccc(Cl)cc1,inactive,inactive,inactive,inactive,inactive,inactive,inactive,inactive,inactive,inactive,,,
CCCCCCCCCCCCCCCC[N+](C)(C)Cc1ccccc1,inactive,50.5 µM (active) and 44.4 µM (active) and 23.9 µM (active),inactive,25.3 µM (active) and 15.8 µM (active) and 10.7 µM (active),45 µM (active) and 15.8 µM (active) and 21.3 µM (active),25.3 µM (active) and 19.8 µM (active) and 21.3 µM (active),8.98 µM (active) and 22.3 µM (active) and 3.01 µM (active),50.5 µM (active) and 49.8 µM (active) and inactive,50.5 µM (active) and 44.4 µM (active) and 23.9 µM (active),inactive,,,
CC(=O)CCC(=O)O,,inactive,inactive,inactive,inactive,inactive,inactive,inactive,inactive,inactive,,,
CC(O)(P(=O)(O)O)P(=O)(O)O,,inactive,inactive,inactive,inactive,inactive,inactive and 436 nM (active),inactive,inactive,inactive,,,
O=C1NC(=O)C(c2ccccc2)(c2ccccc2)N1,inactive,inactive and 19 µM (active),inactive,inactive and 21.3 µM (active),inactive and 21.3 µM (active),inactive,inactive,inactive,,inactive,,,
O=C(Nc1ncc([N+](=O)[O-])s1)c1cccs1,,inactive,inactive,inactive,inactive,inactive,inactive,inactive,inactive,inactive,,,
CN(C)CCOC(c1ccccc1)c1ccccc1,,inactive,inactive,inactive,inactive,inactive,inactive,inactive,inactive,inactive,,,
O=S1(=O)OC(c2ccc(O)cc2)(c2ccc(O)cc2)c2ccccc21,,inactive,inactive,inactive,inactive,49 µM (active) and inactive,inactive,inactive,inactive,49 µM (active),,,
CC(C)c1c(C(=O)Nc2ccccc2)c(-c2ccccc2)c(-c2ccc(F)cc2)n1CC[C@@H](O)C[C@@H](O)CC(=O)O,inactive,inactive,inactive,2.98 µM (active) and 10.2 µM (active) and 6.01 µM (active),inactive,inactive,inactive,,inactive,inactive,,,
Nc1ccc2c(c1)CN1C(=O)c3ccccc3C1=N2,,10.4 µM (active),10.4 µM (active),10.4 µM (active),10.4 µM (active),,9.28 µM (active),,10.4 µM (active),,5.64% [at 15.8 µM] (inactive),-5.66% [at 15.8 µM] (inactive),4.86% [at 15.8 µM] (inactive)
Oc1ccccc1,,inactive,inactive,inactive,inactive,inactive,inactive,inactive,inactive,inactive,,,
